Our source for the outcome and AC50 values is PubChem BioAssay (EPA / NIEHS).

Calls of active or inactive are those of the source. The calls were made as follows: active = hit-call score of the fitted dose curve at least 0.9, where 1 is the maximum; inactive = score below 0.9.

The AC50 is the midpoint of the concentration-response curve, whichever way the signal moves.

Read-out in assay [1]: urokinase plasminogen activator (uPA), PLAU (gene 5328)
Description: BSK_KF3CT_uPA: BioMAP Diversity Plus: KF3CT Assay for urokinase plasminogen activator (uPA) Biomarker Activity (AID 2283075). The conditions noted are these: primary human keratinocytes with fibroblasts; actives raise or lower the signal. In outline: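 Values derive from bidirectional fitting against DMSO controls. Keratinocyte/foreskin fibroblast co-cultures received chemical; 24 h later uPA was detected by ELISA, with SRB total-protein staining in parallel wells for overt cytotoxicity.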

Read-out in assay [2]: CD40, CD40 (gene 958)
Description: BSK_LPS_CD40: BioMAP Diversity Plus: LPS Assay for CD40 Biomarker Activity (AID 2283076). Particulars: primary human HUVEC with PBMC; actives raise or lower the signal. In a few lines: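 HUVEC plus PBMC co-culture stimulated with LPS; CD40 quantified by ELISA 24 h after compound dosing. Fitting was bidirectional relative to DMSO. SRB staining of parallel cultures flagged overt cytotoxicity.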

Read-out in assay [3]: E-selectin (Homo sapiens) (UniProt P16581)
Briefly: BSK_LPS_Eselectin: BioMAP Diversity Plus: LPS Assay for Eselectin Biomarker Activity (AID 2283077). The conditions noted are these: primary human HUVEC with PBMC; actives raise or lower the signal. In a few lines:
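Human umbilical vein endothelial cells co-cultured with PBMC under LPS stimulation; cell-surface E-selectin measured by ELISA 24 h after dosing. Change in either direction versus DMSO, with SRB total-protein staining in parallel cultures for cytotoxicity.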

Assay [4] is described as follows: BSK_LPS_SRB: Viability Assessment in the BioMAP Diversity Plus: LPS Assay (AID 2283079).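 Also: total protein by sulforhodamine B absorbance as a cytotoxicity measure; measured one day after compound addition; fitted in both directions against DMSO so loss or gain of signal counts.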 Particulars: primary human HUVEC with PBMC. In a few lines:
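Co-culture of human umbilical vein endothelial cells and PBMC, read 24 h after dosing. Total protein by 0.1% SRB staining after 10% TCA fixation, absorbance at 560 nm; bidirectional fit against DMSO.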

Read-out in assay [5]: Interleukin-1 alpha (IL1a), IL1A (gene 3552)
Briefly: BSK_LPS_IL1a: BioMAP Diversity Plus: LPS Assay for Interleukin-1 alpha (IL1a) Biomarker Activity (AID 2283080). The conditions noted are these: primary human HUVEC with PBMC; actives raise or lower the signal. In a few lines:
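Human umbilical vein endothelial cells co-cultured with PBMC and stimulated with LPS; IL-1a measured by ELISA 24 h after dosing. Bidirectional fitting against DMSO; cytotoxicity checked by SRB staining in parallel cultures.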

Read-out in assay [6]: Monocyte Chemoattractant Protein-1 (MCP1), CCL2 (gene 6347)
Description: BSK_LPS_MCP1: BioMAP Diversity Plus: LPS Assay for Monocyte Chemoattractant Protein-1 (MCP1) Biomarker Activity (AID 2283081).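 As to AC50: secreted MCP-1 protein quantified by ELISA in culture supernatant.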 Particulars: primary human HUVEC with PBMC; actives raise or lower the signal. In a few lines: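 Human umbilical vein endothelial cells co-cultured with PBMC, LPS-stimulated; secreted MCP-1 measured by ELISA 24 h after compound addition. Bidirectional curve fitting against DMSO baseline; SRB total-protein staining in parallel cultures for cytotoxicity.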

Assay [7] in a line: BSK_LPS_PGE2: BioMAP Diversity Plus: LPS Assay for Prostaglandin E2 (PGE2) Biomarker Activity (AID 2283082). Particulars: primary human HUVEC with PBMC; actives raise or lower the signal. In outline: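 ELISA read-out of PGE2 from human umbilical vein endothelial cells co-cultured with peripheral blood mononuclear cells under LPS, 24 h post-dose. Gain or loss of signal scored relative to DMSO baseline.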

Read-out in assay [8]: Macrophage colony-stimulating factor (MCSF), CSF1 (gene 1435)
Briefly: BSK_LPS_MCSF: BioMAP Diversity Plus: LPS Assay for Macrophage colony-stimulating factor (MCSF) Biomarker Activity (AID 2283083). Particulars: primary human HUVEC with PBMC; actives raise or lower the signal. In a few lines: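 HUVEC–PBMC co-culture, M-CSF measured by ELISA 24 h after chemical dosing. Fitted in both directions relative to DMSO as negative control; overt cytotoxicity assessed by SRB total-protein staining in parallel cultures.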

Read-out in assay [9]: Tissue Factor, F3 (gene 2152)
Description: BSK_LPS_TissueFactor: BioMAP Diversity Plus: LPS Assay for Tissue Factor Biomarker Activity (AID 2283084). Particulars: primary human HUVEC with PBMC; actives raise or lower the signal. In a few lines:
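Human umbilical vein endothelial cells co-cultured with PBMC were dosed with compound. Cell-surface CD142 was measured by ELISA 24 h later. Activity was fitted bidirectionally against DMSO, with SRB total-protein staining in parallel cultures for cytotoxicity.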

Read-out in assay [10]: Tumor necrosis factor (Homo sapiens) (UniProt P01375)
Briefly: BSK_LPS_TNFa: BioMAP Diversity Plus: LPS Assay for Tumour Necrosis Factor alpha (TNFa) Biomarker Activity (AID 2283085).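 As to AC50: TNFa protein level quantified by ELISA in the co-culture.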 Particulars: primary human HUVEC with PBMC; actives raise or lower the signal. In a few lines:
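HUVEC/PBMC co-culture, LPS-stimulated; 24 h post-dose; TNFa by ELISA; gain or loss of signal fitted bidirectionally vs DMSO baseline.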

Read-out in assay [11]: Vascular cell adhesion molecule 1 (VCAM1), VCAM1 (gene 7412)
Briefly: BSK_LPS_VCAM1: BioMAP Diversity Plus: LPS Assay for Vascular cell adhesion molecule 1 (VCAM1) Biomarker Activity (AID 2283086). The conditions noted are these: primary human HUVEC with PBMC; actives raise or lower the signal. In outline:
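ELISA read-out of VCAM-1 at 24 h post-dosing in an LPS-driven HUVEC/PBMC primary human co-culture; gain or loss of signal fitted bidirectionally against DMSO baseline. Cytotoxicity tracked in parallel cultures by SRB total-protein staining.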

Read-out in another assay: CD38, CD38 (gene 952)
Briefly: BSK_SAg_CD38: BioMAP Diversity Plus: SAg Assay for CD38 Biomarker Activity (AID 2283087). The conditions noted are these: primary human HUVEC with PBMC; actives raise or lower the signal. In a few lines:
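Measures CD38 on a human endothelial/PBMC co-culture driven by SEB and TSST-1, 24 h after compound exposure, using ELISA with fluorescence detection; DMSO defines baseline for bidirectional curve fitting.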

Read-out in assay [12]: CD40, CD40 (gene 958)
Description: BSK_SAg_CD40: BioMAP Diversity Plus: SAg Assay for CD40 Biomarker Activity (AID 2283088). The conditions noted are these: primary human HUVEC with PBMC; actives raise or lower the signal. In a few lines:
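HUVEC plus PBMC co-culture, superantigen-activated, with CD40 read by ELISA 24 h after dosing. Curves fitted in both directions against DMSO. Overt cytotoxicity checked by parallel SRB total-protein staining.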

Read-out in a further assay: CD69, CD69 (gene 969)
Briefly: BSK_SAg_CD69: BioMAP Diversity Plus: SAg Assay for CD69 Biomarker Activity (AID 2283089). The conditions noted are these: primary human HUVEC with PBMC; actives raise or lower the signal. In outline: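 Values derive from bidirectional fitting relative to DMSO vehicle. Cells: umbilical vein endothelium plus peripheral blood mononuclear cells, treated 24 h before fluorescent ELISA for CD69.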

Read-out in assay [13]: Monocyte Chemoattractant Protein-1 (MCP1), CCL2 (gene 6347)
Briefly: BSK_SAg_MCP1: BioMAP Diversity Plus: SAg Assay for Monocyte Chemoattractant Protein-1 (MCP1) Biomarker Activity (AID 2283090). Particulars: primary human HUVEC with PBMC; actives raise or lower the signal. In outline: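 Values derive from bidirectional fitting of ELISA-measured MCP1 against DMSO controls. Readings were taken 24 h after dosing human vascular endothelial cells co-cultured with peripheral blood mononuclear cells under superantigen stimulation.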

Read-out in assay [14]: E-selectin (Homo sapiens) (UniProt P16581)
Briefly: BSK_SAg_Eselectin: BioMAP Diversity Plus: SAg Assay for Eselectin Biomarker Activity (AID 2283091). Particulars: primary human HUVEC with PBMC; actives raise or lower the signal. In outline: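 Human umbilical vein endothelial cells co-cultured with peripheral blood mononuclear cells, SAg system. E-selectin is measured by ELISA 24 h after dosing and fitted bidirectionally against DMSO. Cytotoxicity is checked by SRB staining of parallel cultures.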

Read-out in assay [15]: Monokine induced gamma interferon (MIG), CXCL9 (gene 4283)
Description: BSK_SAg_MIG: BioMAP Diversity Plus: SAg Assay for Monokine induced gamma interferon (MIG) Biomarker Activity (AID 2283092). Particulars: primary human HUVEC with PBMC; actives raise or lower the signal. In outline: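 Values reflect bidirectional fitting of ELISA-measured MIG against DMSO vehicle, taken 24 h after dosing of a co-culture of human umbilical vein endothelial cells and peripheral blood mononuclear cells.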

Read-out in assay [16]: Interleukin-8 (IL8), CXCL8 (gene 3576)
Briefly: BSK_SAg_IL8: BioMAP Diversity Plus: SAg Assay for Interleukin-8 (IL8) Biomarker Activity (AID 2283094). The conditions noted are these: primary human HUVEC with PBMC; actives raise or lower the signal. In outline: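 HUVEC/PBMC co-culture, 24 h post-dose; IL-8 by ELISA. Gain or loss of signal fitted bidirectionally vs DMSO baseline.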

Assay [17] can be described thus: BSK_SAg_PBMCCytotoxicity: PBMC Cytotoxicity Assessment in the BioMAP Diversity Plus: SAg Assay (AID 2283093).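 Also: PBMC viability measured as Alamar Blue reduction fluorescence at 546/580 nm; fitted both ways against DMSO so a hit may be loss or gain of signal.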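 As to AC50: PBMC superantigen activated with SEB plus TSST-1 one hour after compound addition.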 Particulars: primary human HUVEC with PBMC. In a few lines:
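Alamar Blue reduction (6 h, 546/580 nm) reports PBMC cytotoxicity after 90 h superantigen activation (SEB, TSST-1; 20 ng/mL final each) with 1 h compound pre-treatment. Gain or loss of signal fitted versus DMSO.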

Sequence of Tumor necrosis factor (Homo sapiens) (P01375 whole entry, looked up): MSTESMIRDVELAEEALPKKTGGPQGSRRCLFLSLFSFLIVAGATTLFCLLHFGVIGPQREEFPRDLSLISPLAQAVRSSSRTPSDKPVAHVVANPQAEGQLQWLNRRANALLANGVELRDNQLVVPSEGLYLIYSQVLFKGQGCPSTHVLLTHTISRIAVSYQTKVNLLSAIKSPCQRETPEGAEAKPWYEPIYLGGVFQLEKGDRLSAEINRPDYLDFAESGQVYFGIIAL
Sequence of E-selectin (Homo sapiens) (P16581 whole entry, looked up): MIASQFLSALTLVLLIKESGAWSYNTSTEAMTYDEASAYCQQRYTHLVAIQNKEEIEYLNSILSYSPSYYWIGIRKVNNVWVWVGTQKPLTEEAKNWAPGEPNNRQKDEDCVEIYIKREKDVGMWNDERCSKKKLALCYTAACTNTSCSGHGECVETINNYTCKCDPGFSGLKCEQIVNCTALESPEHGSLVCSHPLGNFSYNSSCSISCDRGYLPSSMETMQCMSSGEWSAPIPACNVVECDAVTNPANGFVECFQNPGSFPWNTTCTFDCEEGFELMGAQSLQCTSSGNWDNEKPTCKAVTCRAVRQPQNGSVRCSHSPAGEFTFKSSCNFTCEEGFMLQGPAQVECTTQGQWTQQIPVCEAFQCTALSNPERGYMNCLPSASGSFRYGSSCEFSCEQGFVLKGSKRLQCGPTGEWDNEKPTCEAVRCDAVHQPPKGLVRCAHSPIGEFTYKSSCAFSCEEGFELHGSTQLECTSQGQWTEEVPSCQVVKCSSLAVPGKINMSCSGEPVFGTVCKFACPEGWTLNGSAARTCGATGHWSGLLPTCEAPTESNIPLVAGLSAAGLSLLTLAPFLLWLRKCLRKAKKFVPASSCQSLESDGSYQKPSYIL

Turning to `Cc1occc(=O)c1O`, the outcome in assay [1] was “inactive”; in the assay with CD40, CD40 (gene 958) [2], “inactive”; in assay [3], “inactive”; in assay [4], “inactive”; in assay [5], “inactive”; in assay [6], “inactive”. In addition, the outcome was “inactive” in [7]; “inactive” in assay [8]; “inactive” in assay [9]; “inactive” in [10]; “inactive” in assay [11]; “inactive” in the assay with CD38, CD38 (gene 952). Besides, the outcome in the assay with CD40, CD40 (gene 958) [12] was “inactive”; with CD69, CD69 (gene 969) it was “inactive”; in assay [13] it was “inactive”; in assay [14], “inactive”; in assay [15], “inactive”; in assay [16], “inactive”.
Regarding `CC(C)c1cccc(C(C)C)c1`, the outcome in assay [1] is “inactive”; with CD40, CD40 (gene 958) [2], “inactive”; in assay [3], “inactive”; in assay [4], “inactive”; in assay [5], “inactive”; in assay [6], “inactive”. The outcome is “inactive” in assay [7]; “inactive” in [8]; “inactive” in [9]; “inactive” in assay [10]; “inactive” in assay [11]; “inactive” in the assay with CD38, CD38 (gene 952). The outcome was “inactive” in the assay with CD40, CD40 (gene 958) [12]; “inactive” with CD69, CD69 (gene 969); “inactive” in [13]; “inactive” in [14]; “inactive” in [15]; “inactive” in assay [16].
Consider `CCCC[C@H]1CN(CC2CCOCC2)C(=O)OC12CCN(C1(C)CCN(C(=O)c3c(C)ncnc3C)CC1)CC2`, for which the outcome in assay [1] was “inactive”; with CD40, CD40 (gene 958) [2], “inactive”; in [3] it was “inactive”; in [4] it was “inactive”; in [5], “inactive”; in assay [6] it was “inactive”. Besides, the outcome in assay [7] was “inactive”; in assay [8], “inactive”; in assay [10], “inactive”; in assay [11], “inactive”; with CD38, CD38 (gene 952), “inactive”; with CD40, CD40 (gene 958) [12], “inactive”. For the same molecule, the outcome is “inactive” in the assay with CD69, CD69 (gene 969); “inactive” in assay [13]; “inactive” in [14]; “inactive” in [15]; “inactive” in assay [17]; “inactive” in [16].
On to `COC(=O)[C@H]1[C@H]2C[C@@H]3c4[nH]c5cc(OC)ccc5c4CCN3C[C@H]2C[C@@H](OC(=O)c2cc(OC)c(OC)c(OC)c2)[C@@H]1OC`, for which the outcome in assay [1], in assay [3], in assay [7] and in assay [14] was inactive. Further, the AC50 with CD40, CD40 (gene 958) [2] is 23.5 µM (active); in assay [4], 21.8 µM (active); in [5] it was 22.6 µM (active); in assay [6], 18.6 µM (active); in assay [8], 21.2 µM (active); in assay [10], 28.7 µM (active). Moreover, the AC50 in assay [11] was 12 µM (active); in the assay with CD38, CD38 (gene 952), 25.7 µM (active); with CD40, CD40 (gene 958) [12] it was 26.6 µM (active); in assay [13], 22.6 µM (active); in [15] it was 24.5 µM (active); in assay [17], 23.9 µM (active).
For `CSc1ccc(Oc2ccc(S(N)(=O)=O)cc2CN(C)C)cc1C`, the outcome was “inactive” in [1]; “inactive” with CD40, CD40 (gene 958) [2]; “inactive” in assay [3]; “inactive” in [4]; “inactive” in assay [5]; “inactive” in assay [6]. The outcome in assay [7] is “inactive”; in [8], “inactive”; in assay [10], “inactive”; in assay [11], “inactive”; in the assay with CD38, CD38 (gene 952), “inactive”; in the assay with CD40, CD40 (gene 958) [12], “inactive”. For the same molecule, the outcome is “inactive” in the assay with CD69, CD69 (gene 969); “inactive” in assay [13]; “inactive” in [14]; “inactive” in assay [15]; “inactive” in assay [17]; “inactive” in [16].
